Measured values published in PubChem BioAssay AID488864 (Broad Institute, 2010).
Results with a measured potency or affinity are listed apart. A number with no mark means an inactive call. The source made the active and inactive calls.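 How the source made its calls: active means ATP signal reduced by compound, with fitted active dose under ten times the top valid tested dose; inactive means the rest, compounds that increase ATP levels included.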

Experiment: INS-1E beta-cell viability without cytokines, dose response, cytotoxicity control for beta-cell cytokine protection project, CellTiter-Glo luminescence, dry powder (AID 488864)
Settings: INS-1E rat beta cells, 48 h, no cytokines; series mostly up to 26 µM; activity change, negative = ATP decrease: at the top concentration

SMILES	activity change, negative = ATP decrease	outcome
C[C@@H]1CN([C@@H](C)CO)C(=O)c2cccc(NC(=O)Nc3cccc4ccccc34)c2O[C@H]1CN(C)S(=O)(=O)c1ccccc1	6.66%	
C[C@@H]1CN([C@@H](C)CO)C(=O)c2cccc(NC(=O)Nc3cccc4ccccc34)c2O[C@H]1CN(C)S(=O)(=O)c1cccs1	8.1%	
C[C@@H]1CN([C@@H](C)CO)C(=O)c2cccc(NC(=O)Nc3cccc4ccccc34)c2O[C@H]1CN(C)CC1CC1	0.187%	
C[C@@H]1CN([C@H](C)CO)C(=O)c2cccc(NC(=O)Nc3ccccc3)c2O[C@H]1CN(C)S(=O)(=O)c1ccc(F)cc1	1.43%	
Cc1ccc(S(=O)(=O)N(C)C[C@@H]2Oc3c(NC(=O)Nc4ccc(F)cc4)cccc3C(=O)N([C@@H](C)CO)C[C@H]2C)cc1	3.29%	
COc1ccc(S(=O)(=O)N(C)C[C@@H]2Oc3c(NC(=O)Nc4ccc(F)cc4)cccc3C(=O)N([C@@H](C)CO)C[C@H]2C)cc1	5.46% [at 23.5 µM]	
C[C@@H]1CN([C@@H](C)CO)C(=O)c2cccc(NC(=O)Nc3cccc4ccccc34)c2O[C@H]1CN(C)S(=O)(=O)c1ccc2c(c1)oc(=O)n2C	2.94%	
COc1ccc(S(=O)(=O)N(C)C[C@@H]2Oc3c(cccc3N(C)C)C(=O)N([C@@H](C)CO)C[C@H]2C)cc1	5.31% [at 23.5 µM]	
C[C@@H]1CN([C@@H](C)CO)C(=O)c2cccc(NC(=O)Nc3cccc4ccccc34)c2O[C@H]1CN(C)S(=O)(=O)c1cccc(F)c1	5%	
Cc1noc(C)c1NC(=O)N(C)C[C@@H]1Oc2c(NC(=O)Nc3cccc4ccccc34)cccc2C(=O)N([C@@H](C)CO)C[C@H]1C	0.037%	
COc1ccc(S(=O)(=O)N(C)C[C@@H]2Oc3c(NC(=O)Nc4cccc5ccccc45)cccc3C(=O)N([C@@H](C)CO)C[C@H]2C)cc1Cl	15.4%	
COc1ccc(S(=O)(=O)N(C)C[C@@H]2Oc3c(NS(C)(=O)=O)cccc3C(=O)N([C@@H](C)CO)C[C@H]2C)cc1	4.08%	
COc1ccc(S(=O)(=O)N(C)C[C@@H]2Oc3c(NS(=O)(=O)c4ccc(C)cc4)cccc3C(=O)N([C@@H](C)CO)C[C@H]2C)cc1	7.96% [at 23.5 µM]	
COc1ccc(S(=O)(=O)N(C)C[C@@H]2Oc3c(NC(=O)c4cccc5ccccc45)cccc3C(=O)N([C@@H](C)CO)C[C@H]2C)cc1	4.48%	
COc1ccc(S(=O)(=O)N(C)C[C@H]2Oc3c(NC(=O)Nc4cccc5ccccc45)cccc3C(=O)N([C@H](C)CO)C[C@@H]2C)cc1	2.53%	
C[C@@H]1CN([C@@H](C)CO)C(=O)c2cccc(NS(=O)(=O)c3ccccc3)c2O[C@H]1CN(C)Cc1ccc(C(F)(F)F)cc1	1.05%	
C[C@@H]1CN([C@@H](C)CO)C(=O)c2cccc(NC(=O)Nc3cccc4ccccc34)c2O[C@H]1CN(C)S(=O)(=O)c1ccc2c(c1)OCCO2		inactive
Cc1ccc(S(=O)(=O)N(C)C[C@@H]2Oc3c(NC(=O)Nc4cccc5ccccc45)cccc3C(=O)N([C@@H](C)CO)C[C@H]2C)cc1	5.11%	
